Measured values: PubChem BioAssay AID1159580 (chemical genetic matrix, 2015)
Several values for one entry are separate records, joined by “and”; a condition that tells them apart may be missing. Equal values may be shown once. Screen size: about 5,500 compounds; about 2,000 (36%) were called active. Not shown: some 18% with an inconclusive outcome. Rule as the data show it: active = normalized growth mostly below about 0.91 (no sharp cut-off); inconclusive = no clear call, values can overlap the other calls; inactive = mostly above about 0.92. This is one part of the list.

Experiment: chemical genetic growth profiling, strain panel (AID 1159580);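 also: tested at 20 µM; growth read once vehicle control cultures reached saturation at 30 °C; 1 = growth at the plate median or of vehicle wells; lower values mean less growth of the strain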
Conditions: growth OD

Measured: normalized growth

COc1c2c(cc3c1OCO3)CC[N+](C)=C2
inactive: S. cerevisiae deletion strains, locus YAL013W, strain DEP1, active compounds read low 1 | S. cerevisiae deletion strains, locus YAL021C, strain ccr4, active compounds read low 0.977 | S. cerevisiae deletion strains, locus YAL026C, strain drs2, active compounds read low 0.995 | S. cerevisiae deletion strains, locus YAL030W, strain snc1, active compounds read low 0.994 | S. cerevisiae deletion strains, locus YBL061C, strain skt5, active compounds read low 1.01 | S. cerevisiae deletion strains, locus YBR009C, strain hhf1, active compounds read low 0.984 | S. cerevisiae deletion strains, locus YBR021W, strain FUR4, active compounds read low 1.02 | S. cerevisiae deletion strains, locus YBR023C, strain chs3, active compounds read low 1.01 | S. cerevisiae deletion strains, locus YBR171W, strain sec66, active compounds read low 0.997 | S. cerevisiae deletion strains, locus YBR229C, strain ROT2, active compounds read low 0.999 | S. cerevisiae deletion strains, locus YBR231C, strain swc5, active compounds read low 1.03 | S. cerevisiae deletion strains, locus YBR279W, strain paf1, active compounds read low 1 | S. cerevisiae deletion strains, locus YCL011C, strain gbp2, active compounds read low 0.986 | S. cerevisiae deletion strains, locus YCL016C, strain dcc1, active compounds read low 0.974 | S. cerevisiae deletion strains, locus YCL029C, strain bik1, active compounds read low 0.993 | S. cerevisiae deletion strains, locus YCL069W, strain vba3, active compounds read low 0.99 | S. cerevisiae deletion strains, locus YCR088W, strain abp1, active compounds read low 1 | S. cerevisiae deletion strains, locus YDL005C, strain med2, active compounds read low 1 | S. cerevisiae deletion strains, locus YDL035C, strain GPR1, active compounds read low 1.01 | S. cerevisiae deletion strains, locus YDL040C, strain nat1, active compounds read low 1.01 | S. cerevisiae deletion strains, locus YDL074C, strain BRE1, active compounds read low 1.04 | S. cerevisiae deletion strains, locus YDL101C, strain DUN1, active compounds read low 1.02 | S. cerevisiae deletion strains, locus YDL134C, strain PPH21, active compounds read low 1.05 | S. cerevisiae deletion strains, locus YDL185W, strain tfp1, active compounds read low 1.01 | S. cerevisiae deletion strains, locus YDL192W, strain arf1, active compounds read low 1 | S. cerevisiae deletion strains, locus YDR001C, strain nth1, active compounds read low 0.977 | S. cerevisiae deletion strains, locus YDR069C, strain doa4, active compounds read low 1.01 | S. cerevisiae deletion strains, locus YDR101C, strain arx1, active compounds read low 1 | S. cerevisiae deletion strains, locus YDR137W, strain rgp1, active compounds read low 1 | S. cerevisiae deletion strains, locus YDR150W, strain NUM1, active compounds read low 0.993 | S. cerevisiae deletion strains, locus YDR159W, strain sac3, active compounds read low 1.08 | S. cerevisiae deletion strains, locus YDR162C, strain NBP2, active compounds read low 1.05 | S. cerevisiae deletion strains, locus YDR195W, strain ref2 1.01 | S. cerevisiae deletion strains, locus YDR297W, strain sur2, active compounds read low 1.02 | S. cerevisiae deletion strains, locus YDR318W, strain mcm21, active compounds read low 1 | S. cerevisiae deletion strains, locus YDR334W, strain swr1, active compounds read low 0.991 | S. cerevisiae deletion strains, locus YDR335W, strain msn5, active compounds read low 0.996 | S. cerevisiae deletion strains, locus YDR388W, active compounds read low 0.994 | S. cerevisiae deletion strains, locus YDR392W, strain spt3, active compounds read low 0.93 | S. cerevisiae deletion strains, locus YDR502C, strain sam2, active compounds read low 1.01 | S. cerevisiae deletion strains, locus YEL003W, strain gim4, active compounds read low 1 | S. cerevisiae deletion strains, locus YEL037C, strain rad23, active compounds read low 0.986 | S. cerevisiae deletion strains, locus YEL061C, strain CIN8 (second series), active compounds read low 0.998 | S. cerevisiae deletion strains, locus YER015W, strain faa2, active compounds read low 0.998 | S. cerevisiae deletion strains, locus YER016W, strain bim1, active compounds read low 1.01 | S. cerevisiae deletion strains, locus YER110C, active compounds read low 1.01 | S. cerevisiae deletion strains, locus YER111C, strain swi4, active compounds read low 1 | S. cerevisiae deletion strains, locus YER155C, strain BEM2 (second series), active compounds read low 1.06 | S. cerevisiae deletion strains, locus YER155C, strain BEM2, active compounds read low 0.976 | S. cerevisiae deletion strains, locus YER167W, strain BCK2, active compounds read low 0.997 | S. cerevisiae deletion strains, locus YFR010W, strain ubp6, active compounds read low 0.996 | S. cerevisiae deletion strains, locus YGL078C, strain dbp3, active compounds read low 1.04 | S. cerevisiae deletion strains, locus YGL086W, strain mad1, active compounds read low 1.01 | S. cerevisiae deletion strains, locus YGL167C, strain pmr1, active compounds read low 0.993 | S. cerevisiae deletion strains, locus YGL173C, strain kem1, active compounds read low 1.02 | S. cerevisiae deletion strains, locus YGL227W, strain vid30, active compounds read low 0.999 | S. cerevisiae deletion strains, locus YGL240W, strain doc1, active compounds read low 1.02 | S. cerevisiae deletion strains, locus YGL248W, strain PDE1, active compounds read low 1.03 | S. cerevisiae deletion strains, locus YGL253W, strain hxk2, active compounds read low 1 | S. cerevisiae deletion strains, locus YGR078C, strain PAC10, active compounds read low 0.987 | S. cerevisiae deletion strains, locus YGR135W, strain pre9, active compounds read low 1.03 | S. cerevisiae deletion strains, locus YGR252W, strain gcn5, active compounds read low 1.05 | S. cerevisiae deletion strains, locus YHR013C, strain ard1, active compounds read low 0.974 | S. cerevisiae deletion strains, locus YHR027C, strain rpn1, active compounds read low 0.981 | S. cerevisiae deletion strains, locus YHR030C, strain SLT2, active compounds read low 0.989 | S. cerevisiae deletion strains, locus YHR079C, strain IRE1 (second series), active compounds read low 1.01 | S. cerevisiae deletion strains, locus YHR079C, strain IRE1, active compounds read low 1 | S. cerevisiae deletion strains, locus YHR094C, strain hxt1, active compounds read low 1 | S. cerevisiae deletion strains, locus YHR129C, strain ARP1, active compounds read low 1 | S. cerevisiae deletion strains, locus YHR142W, strain chs7, active compounds read low 0.982 | S. cerevisiae deletion strains, locus YHR200W, strain rpn10, active compounds read low 0.998 | S. cerevisiae deletion strains, locus YIL066C, strain RNR3, active compounds read low 1 | S. cerevisiae deletion strains, locus YIL073C, strain SPO22, active compounds read low 1.06 | S. cerevisiae deletion strains, locus YIL125W, strain kgd1, active compounds read low 0.995 | S. cerevisiae deletion strains, locus YIR030C, strain dcg1, active compounds read low 1.01 | S. cerevisiae deletion strains, locus YJL092W, strain hpr5, active compounds read low 0.988 | S. cerevisiae deletion strains, locus YJL095W, strain BCK1 (second series), active compounds read low 1 | S. cerevisiae deletion strains, locus YJL095W, strain BCK1, active compounds read low 1.05 and 0.977 | S. cerevisiae deletion strains, locus YJL115W, strain asf1, active compounds read low 0.977 | S. cerevisiae deletion strains, locus YJL129C, strain trk1, active compounds read low 1.01 | S. cerevisiae deletion strains, locus YJL134W, strain LCB3, active compounds read low 0.994 | S. cerevisiae deletion strains, locus YJL154C, strain vps35, active compounds read low 0.985 | S. cerevisiae deletion strains, locus YJL164C, strain tpk1, active compounds read low 0.965 | S. cerevisiae deletion strains, locus YJL166W, strain qcr8, active compounds read low 1.01 | S. cerevisiae deletion strains, locus YJL168C, strain set2, active compounds read low 1.01 | S. cerevisiae deletion strains, locus YJL187C, strain SWE1 (second series), active compounds read low 1.04 | S. cerevisiae deletion strains, locus YJL187C, strain SWE1, active compounds read low 1.02 | S. cerevisiae deletion strains, locus YJR043C, strain POL32, active compounds read low 0.99 | S. cerevisiae deletion strains, locus YJR066W, strain TOR1, active compounds read low 0.886 | S. cerevisiae deletion strains, locus YKL009W, strain mrt4, active compounds read low 1.04 | S. cerevisiae deletion strains, locus YKL068W, active compounds read low 0.996 | S. cerevisiae deletion strains, locus YKL085W, strain MDH1 (second series), active compounds read low 1.01 | S. cerevisiae deletion strains, locus YKL085W, strain MDH1, active compounds read low 1.01 | S. cerevisiae deletion strains, locus YKL160W, strain elf1, active compounds read low 0.977 | S. cerevisiae deletion strains, locus YKL190W, strain CNB1, active compounds read low 1 | S. cerevisiae deletion strains, locus YKR001C, strain vps1, active compounds read low 1.02 | S. cerevisiae deletion strains, locus YKR026C, strain gcn3, active compounds read low 0.993 | S. cerevisiae deletion strains, locus YKR091W, strain srl3, active compounds read low 0.99 | S. cerevisiae deletion strains, locus YLL001W, strain dnm1, active compounds read low 1 | S. cerevisiae deletion strains, locus YLL026W, active compounds read low 1 | S. cerevisiae deletion strains, locus YLL041C, strain sdh2, active compounds read low 0.984 | S. cerevisiae deletion strains, locus YLR027C, strain aat2, active compounds read low 1.01 | S. cerevisiae deletion strains, locus YLR039C, strain RIC1, active compounds read low 1.1 | S. cerevisiae deletion strains, locus YLR058C, strain SHM2, active compounds read low 1.02 | S. cerevisiae deletion strains, locus YLR102C, strain apc9, active compounds read low 1 | S. cerevisiae deletion strains, locus YLR113W, strain HOG1, active compounds read low 0.978 | S. cerevisiae deletion strains, locus YLR221C, strain rsa3, active compounds read low 1.04 | S. cerevisiae deletion strains, locus YLR258W, strain gsy2, active compounds read low 1.02 | S. cerevisiae deletion strains, locus YLR262C, strain YPT6 (second series), active compounds read low 0.995 | S. cerevisiae deletion strains, locus YLR262C, strain YPT6, active compounds read low 1.12 | S. cerevisiae deletion strains, locus YLR268W, strain sec22, active compounds read low 0.999 | S. cerevisiae deletion strains, locus YLR320W, strain mms22, active compounds read low 1.06 | S. cerevisiae deletion strains, locus YLR342W, strain FKS1, active compounds read low 1.01 | S. cerevisiae deletion strains, locus YLR357W, strain rsc2, active compounds read low 0.968 | S. cerevisiae deletion strains, locus YLR370C, strain arc18, active compounds read low 1 | S. cerevisiae deletion strains, locus YLR371W, strain rom2, active compounds read low 1.01 | S. cerevisiae deletion strains, locus YLR384C, strain iki3, active compounds read low 0.999 | S. cerevisiae deletion strains, locus YLR418C, strain cdc73, active compounds read low 1.03 | S. cerevisiae deletion strains, locus YML016C, strain PPZ1, active compounds read low 1.01 | S. cerevisiae deletion strains, locus YML032C, strain rad52, active compounds read low 0.999 | S. cerevisiae deletion strains, locus YML120C, strain ndi1, active compounds read low 0.977 | S. cerevisiae deletion strains, locus YML124C, strain tub3, active compounds read low 1.01 | S. cerevisiae deletion strains, locus YMR058W, strain fet3, active compounds read low 1 | S. cerevisiae deletion strains, locus YMR078C, strain ctf18, active compounds read low 1 | S. cerevisiae deletion strains, locus YMR125W, strain sto1, active compounds read low 0.923 | S. cerevisiae deletion strains, locus YMR129W, active compounds read low 0.996 | S. cerevisiae deletion strains, locus YMR205C, strain PFK2, active compounds read low 0.975 | S. cerevisiae deletion strains, locus YMR223W, strain ubp8, active compounds read low 1.02 | S. cerevisiae deletion strains, locus YMR231W, strain pep5, active compounds read low 1.01 | S. cerevisiae deletion strains, locus YMR307W, strain GAS1, active compounds read low 1.03 | S. cerevisiae deletion strains, locus YNL067W, strain RPL9B, active compounds read low 1.03 | S. cerevisiae deletion strains, locus YNL071W, strain lat1, active compounds read low 0.998 | S. cerevisiae deletion strains, locus YNL183C, strain NPR1, active compounds read low 0.923 | S. cerevisiae deletion strains, locus YNL209W, strain ssb2, active compounds read low 0.992 | S. cerevisiae deletion strains, locus YNL233W, strain BNI4, active compounds read low 1.01 | S. cerevisiae deletion strains, locus YNL248C, strain rpa49, active compounds read low 0.924 | S. cerevisiae deletion strains, locus YNL250W, strain rad50, active compounds read low 1.03 | S. cerevisiae deletion strains, locus YNL271C, strain bni1, active compounds read low 1.03 | S. cerevisiae deletion strains, locus YNL298W, strain CLA4, active compounds read low 0.992 | S. cerevisiae deletion strains, locus YNL307C, strain MCK1, active compounds read low 1.01 | S. cerevisiae deletion strains, locus YNL322C, strain KRE1 (second series), active compounds read low 0.997 | S. cerevisiae deletion strains, locus YNR049C, strain mso1, active compounds read low 0.979 | S. cerevisiae deletion strains, locus YNR052C, strain pop2, active compounds read low 1.01 | S. cerevisiae deletion strains, locus YOL012C, strain htz1 0.651 | S. cerevisiae deletion strains, locus YOL147C, strain pex11, active compounds read low 1 | S. cerevisiae deletion strains, locus YOR001W, strain rrp6, active compounds read low 1.03 | S. cerevisiae deletion strains, locus YOR061W, strain CKA2, active compounds read low 1.01 | S. cerevisiae deletion strains, locus YOR069W, strain VPS5, active compounds read low 1 | S. cerevisiae deletion strains, locus YOR070C, strain gyp1, active compounds read low 1.02 | S. cerevisiae deletion strains, locus YOR080W, strain dia2, active compounds read low 1.02 | S. cerevisiae deletion strains, locus YOR083W, strain WHI5, active compounds read low 0.97 | S. cerevisiae deletion strains, locus YOR106W, strain vam3, active compounds read low 0.937 | S. cerevisiae deletion strains, locus YOR136W, strain idh2, active compounds read low 1.03 | S. cerevisiae deletion strains, locus YOR144C, strain elg1, active compounds read low 1 | S. cerevisiae deletion strains, locus YOR184W, strain ser1, active compounds read low 0.996 | S. cerevisiae deletion strains, locus YOR231W, strain MKK1, active compounds read low 0.994 | S. cerevisiae deletion strains, locus YOR265W, strain rbl2, active compounds read low 0.996 | S. cerevisiae deletion strains, locus YOR270C, strain vph1, active compounds read low 0.991 | S. cerevisiae deletion strains, locus YOR290C, strain snf2, active compounds read low 0.919 | S. cerevisiae deletion strains, locus YOR316C, strain cot1, active compounds read low 1.01 | S. cerevisiae deletion strains, locus YPL051W, strain arl3, active compounds read low 1.03 | S. cerevisiae deletion strains, locus YPL078C, strain atp4, active compounds read low 0.952 | S. cerevisiae deletion strains, locus YPL106C, strain sse1, active compounds read low 0.972 | S. cerevisiae deletion strains, locus YPL240C, strain hsp82, active compounds read low 1.01 | S. cerevisiae deletion strains, locus YPL256C, strain CLN2, active compounds read low 0.975 | S. cerevisiae deletion strains, locus YPR119W, strain clb2, active compounds read low 1.01 | S. cerevisiae deletion strains, locus YPR141C, strain kar3, active compounds read low 1.01 | S. cerevisiae deletion strains, locus YPR163C, strain tif3, active compounds read low 1.02 | S. cerevisiae deletion strains, locus YPR167C, strain met16, active compounds read low 1.01 | S. cerevisiae deletion strains, strain wtn01, active compounds read low 1 | S. cerevisiae strains, strain wild type, active compounds read low 1
